PubChem BioAssay (NCATS)
Records with an inconclusive call do not appear. A number with no mark means an inactive call. Active and inactive are the calls of the source. Calls come from the whole dose curve; as a rule, active = well fitted inhibition curve with a large enough effect; inconclusive = small, poorly fitted or top-dose-only effect; inactive = flat fitted curve, though single readings scatter.

Tests used:
Assay in all cases: Cytotoxic Profiling of Annotated Libraries Using Quantitative High-Throughput Screening (AID 1296008); note: nearly all actives have a fitted effect of over 60% in size
Settings in all cases: Five cell lines viability, CellTiter-Glo ATP luminescence, 48-72 h; max response: active compounds read low
CRL-7250 = normal cell line; tested on: CRL-7250
Outline: (§1)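 Cytotoxicity was measured as CellTiter-Glo ATP luminescence, read after 10 min at room temperature. Compound treatment of the cells lasted 48 or 72 hr at 37 degrees Celsius in a qHTS format.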

HEK293 = tested on: HEK293
Outline: as §1

HaCat = tested on: HaCat
Outline: as §1
% is set by controls: 0 for no effect and ±100 for the full control effect; potency is the fitted concentration of half-maximal effect.

SMILES: COC1C(O)C(C)OC(OC2C(CO)O[C@@H](O[C@@H]3CC4CCC5C(CC[C@]6(C)[C@@H](C7=CC(=O)OC7)CC[C@]56O)[C@@]4(C)[C@H](O)C3)C(O)C2O)C1O (stereo partly drawn)
- Potency (CRL-7250): 485 nM (active)
- Potency (HEK293): 432 nM (active)
- Potency (HaCat): 3430 nM (active)

SMILES: C[C@@]12C[C@@H](c3ccoc3)OC(=O)C1CC[C@]1(C)[C@H]2[C@H]2C=C[C@]1(O)C(=O)O2 (stereo partly drawn)
- outcome (CRL-7250): inactive
- outcome (HEK293): inactive
- max response (HaCat): -0.33%

SMILES: CC[C@H]1CN2CC[C@H]1C[C@@H]2[C@@H](O)c1ccnc2ccc(OC)cc12
- outcome (CRL-7250): inactive
- outcome (HEK293): inactive
- outcome (HaCat): inactive

SMILES: CC[C@H]1CN2CC[C@H]1C[C@H]2[C@H](O)c1ccnc2ccc(OC)cc12
- outcome (CRL-7250): inactive
- max response (HEK293): -14.1%
- outcome (HaCat): inactive

SMILES: CN(C(=O)Cc1ccccc1)C(CN1CCCC1)c1ccccc1 (stereo not drawn)
- max response (CRL-7250): 0.97%
- max response (HEK293): 0.503%
- max response (HaCat): 2.22%

SMILES: O=C(O)c1ccnc2cc(C(OCCN3CCCCC3)c3ccccc3Cl)[nH]c12 (stereo not drawn)
- outcome (CRL-7250): inactive
- outcome (HEK293): inactive
- outcome (HaCat): inactive

SMILES: CC(C)(C)c1cc(C(C)(C)C)c2c(c1)C(O)(C(F)(F)F)C(=O)O2 (stereo not drawn)
- outcome (CRL-7250): inactive
- max response (HEK293): 1.2%
- outcome (HaCat): inactive

SMILES: CN1C(=O)c2ccccc2NC(=O)C1Cc1ccccc1 (stereo not drawn)
- max response (CRL-7250): 3.07%
- outcome (HEK293): inactive
- max response (HaCat): 2.89%

SMILES: Oc1ccc2c3c1O[C@H]1[C@H](N(CCCl)CCCl)CC[C@@]4(O)[C@@H](C2)N(CC2CC2)CC[C@]314
- max response (CRL-7250): -3.35%
- max response (HEK293): 0.595%
- max response (HaCat): -4.26%

SMILES: CO[C@H]1[C@H](O)[C@H](O[C@H]2CC[C@]3(C)C4CC[C@]5(C)[C@H](C6=CC(=O)OC6)CC[C@]5(O)C4CC[C@@H]3C2)O[C@@H](C)[C@@H]1O (stereo partly drawn)
- Potency (CRL-7250): 25.2 nM (active)
- Potency (HEK293): 22.4 nM (active)
- Potency (HaCat): 2240 nM (active)

SMILES: C[C@@]1(C(=O)O)CC[C@]2(C)CC[C@]3(C)C4=CC(=O)c5cc(O)c(O)cc5[C@]4(C)CC[C@@]3(C)[C@@H]2C1
- outcome (CRL-7250): inactive
- max response (HEK293): -9.77%
- outcome (HaCat): inactive

SMILES: CCN1C[C@]2(COC)[C@H](O)C[C@H](OC)[C@]34[C@@H]5C[C@]6(O)[C@H](OC(=O)c7ccccc7)[C@@H]5[C@@](O)([C@H]([C@H](OC)[C@H]23)[C@@H]14)[C@@H](O)[C@@H]6OC
- outcome (CRL-7250): inactive
- outcome (HEK293): inactive
- max response (HaCat): 1.58%

SMILES: CC(C)=C1CC[C@]23CO[C@H](C2)[C@@](O)(C(=O)O)CCC13 (stereo partly drawn)
- max response (CRL-7250): 4.82%
- outcome (HEK293): inactive
- max response (HaCat): -7.37%

SMILES: C=C[C@H]1CN2CC[C@H]1C[C@@H]2[C@@H](O)c1ccnc2ccccc12
- max response (CRL-7250): -1.31%
- max response (HEK293): -22.7%
- max response (HaCat): 1.51%

SMILES: C1=C2CCCN[C@H]2[C@@H]2C[C@H]1[C@H]1CCCCN1C2
- outcome (CRL-7250): inactive
- max response (HEK293): -4.85%
- max response (HaCat): -5.08%

SMILES: COc1cc(C)[nH]c(=O)c1CNC(=O)c1c(C)n([C@H](C)C2CCOCC2)c2ccccc12
- outcome (CRL-7250): inactive
- outcome (HEK293): inactive
- max response (HaCat): 4.27%

SMILES: COC1CC(O[C@H]2CC[C@@]3(C)C(=CCC4C3C(O)[C@@H](O)[C@]3(C)[C@@H](C(C)=O)CC[C@]43O)C2)OC(C)C1OC1CC(OC)C(OC2OC(C)C(O)C(O)C2O)C(C)O1 (stereo partly drawn)
- max response (CRL-7250): -8.18%
- outcome (HEK293): inactive
- outcome (HaCat): inactive

SMILES: CC(CCc1ccc(O)cc1)O[C@@H]1O[C@H](CO[C@H]2OC[C@](O)(CO)[C@H]2O)[C@@H](O)[C@H](O)[C@H]1O (stereo partly drawn)
- outcome (CRL-7250): inactive
- outcome (HEK293): inactive
- outcome (HaCat): inactive

SMILES: COC1CC(O[C@H]2CC[C@]3(C=O)C4CC[C@]5(C)[C@@H](C6=CC(=O)OC6)CC[C@]5(O)[C@@H]4CC[C@]3(O)C2)OC(C)C1O[C@@H]1O[C@H](CO)[C@@H](O)[C@H](O)[C@H]1O (stereo partly drawn)
- Potency (CRL-7250): 96.8 nM (active)
- Potency (HEK293): 153 nM (active)
- Potency (HaCat): 1530 nM (active)

SMILES: OCCCCC#Cc1cncc(OC[C@@H]2CCN2)c1
- outcome (CRL-7250): inactive
- max response (HEK293): -3.98%
- outcome (HaCat): inactive

SMILES: C/C=C(\C)C(=O)O[C@H]1[C@H](OC(C)=O)[C@]2(CO)[C@H](O)[C@H](O)[C@]3(C)C(=CCC4[C@@]5(C)CC[C@H](O[C@@H]6O[C@H](C(=O)O)[C@@H](O)[C@H](O[C@@H]7OC[C@H](O)[C@H](O[C@@H]8OC[C@H](O)[C@H](O)[C@H]8O)[C@H]7O)[C@H]6O[C@@H]6O[C@H](CO)[C@@H](O)[C@H](O)[C@H]6O)C(C)(C)C5CC[C@]43C)[C@@H]2CC1(C)C (stereo partly drawn)
- max response (CRL-7250): 4.83%
- outcome (HEK293): inactive
- max response (HaCat): 3.31%
